The whole screen tested about 5,500 compounds, of which about 2,000 (36%) were called active. Roughly 18% stayed inconclusive and do not appear here. No stated cut-off is given here; in the data, active means normalized growth mostly below about 0.91 (no sharp cut-off); inconclusive means no clear call, values can overlap the other calls; inactive means mostly above about 0.92. The list shows a part of the results.
Experiment: chemical genetic growth profiling, strain panel (AID 1159580);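 further: tested at 20 µM; growth read once vehicle control cultures reached saturation at 30 °C; 1 = growth at the plate median or of vehicle wells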
Conditions: S. cerevisiae deletion strains, growth OD
[1] = locus YAL013W, strain DEP1, stronger effect = lower value
[2] = locus YAL040C, strain CLN3, stronger effect = lower value
[3] = locus YCL061C, strain MRC1 (second series), stronger effect = lower value
[4] = locus YER002W, strain NOP16, stronger effect = lower value
[5] = locus YMR263W, strain SAP30, stronger effect = lower value
[6] = locus YNL175C, strain NOP13, stronger effect = lower value
[7] = locus YNL197C, strain WHI3, stronger effect = lower value
[8] = locus YNL224C, strain SQS1, stronger effect = lower value
[9] = locus YOR083W, strain WHI5 (second series), stronger effect = lower value
[10] = locus YPL055C, strain LGE1, stronger effect = lower value

Measured: normalized growth

c1ccc2nc(C3=NCCN3)ccc2c1
inactive: [1] 0.99 | [2] 1.04 | [3] 0.986 | [4] 0.993 | locus YGR229C, strain SMI1, stronger effect = lower value 0.955 | [5] 0.982 | [6] 0.995 | [7] 0.996 | [8] 0.993 | [9] 1 | [10] 1.01 | locus YPL241C, strain CIN2, stronger effect = lower value 0.987

NC(=O)CN1CC(O)CC1=O (stereo not given)
inactive: [1] 1 | [2] 1 | [3] 1 | locus YDR363W, strain ESC2, stronger effect = lower value 0.995 | [4] 1.01 | locus YGR078C, strain PAC10, stronger effect = lower value 1.02 | locus YJR075W, strain HOC1, stronger effect = lower value 1.01 | [5] 1 | [6] 1.01 | [7] 1.01 | [8] 1 | [9] 1 | [10] 1.01

Source: PubChem BioAssay AID1159580 (chemical genetic matrix, 2015)
